Laboratory results as given in PubChem BioAssay AID1578 (Sanford-Burnham Center for Chemical Genomics, 2009).
Values joined by “and” are separate entries in the source; they are usually repeats but may differ in a detail not shown here. Identical values can stand only once. About 3,000 (1%) of roughly 290,000 compounds were called active. Shown is part of a subset that was picked to be rich in actives. Values without a mark were called inactive. Rule as the data show it: active = inhibition mostly above about 36% (no sharp cut-off); inactive = mostly below about 34%.

Experiment: NOD1 signaling inhibitors, primary screen, cell-based, luminescence, uHTS (AID 1578);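 also: HEK-293T reporter cells stimulated with the NOD1 agonist gamma-tri-DAP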
Settings: NOD1-driven NF-kB luciferase reporter cells, at 4 µM, stronger effect = higher value

SMILES	inhibition
CCN(Cc1ccncc1)Cc1nc(CC2CC2)no1	-8.9%
CCCc1cc(NCCCO)n2c(nc3ccccc32)c1C#N	-0.5%
NC(=O)C1CCN(c2ccc(S(=O)(=O)N3CCCCC3)cn2)CC1	-25.2%
COc1ccccc1OCCNC(=O)c1cc(SC)ccc1Cl	-20.2%
FC(F)(F)c1cccc(Cn2cnc(NC(=S)NCCc3ccccc3)n2)c1	-22.4%
COc1cc(CN2CCN(CCOCCO)CC2)cc(OC)c1OC	-4.8%
COc1ccc([N+](=O)[O-])cc1N(CC(=O)NCC1CCCO1)S(C)(=O)=O (centres undefined)	-19.1%
COc1ccc(C(CC(=O)c2ccc(C)cc2)C(C#N)C#N)cc1OC (centres undefined)	80.7% (active)
CCN1CNC(=S)N(c2cccc(C)c2)C1	-5.8%
COc1cccc(-n2cnc3sc(C)cc3c2=O)c1	-25.1%
Cc1ccc(NS(=O)(=O)c2ccc3[nH]c(=O)[nH]c3c2)c(C)c1	-12.1%
CCc1ccc(N(CC(=O)N2CCN(Cc3ccccc3)CC2)S(C)(=O)=O)cc1	-32.3%
Cc1ccc(-n2nc3c(=O)n(CC(=O)NCc4ccccn4)nc(C)c3c2C)cc1	-3.4%
CCCNC(=O)c1ccc(N2CCC3(CC2)CC(c2ccccc2)=NO3)c(NC(=O)c2ccccc2)c1	21.3%
CN1C(=O)c2cccc(NC(=O)CCc3ccccc3)c2C1=O	-23%
N#C/C=C1\n2c(nc3ccccc32)OC12CCCCC2	-4%
CN1C/C(=C/c2cccnc2)C(=O)/C(=C/c2cccnc2)C1	37%
O=C(O)Cc1sc(-c2ccccc2)nc1-c1ccccc1	-9.7%
CCC/S(C)=N/S(=O)(=O)c1ccc(C)cc1 (centres undefined)	-6.2%
O=C(/C=C/c1ccc2c(c1)OCO2)c1ccccn1	-6.5%
O=C(Nc1ccc(F)cc1)Nc1cc(OCC(F)(F)F)cc(OCC(F)(F)F)c1	84.5% (active)
COc1ccc(NS(=O)(=O)c2ccc3oc(SC)nc3c2)cc1	-2.9%
CC(C)CCN1CCN(Cc2cccc3nonc23)CC1CCO (centres undefined)	-23.9%
CCN(CC)S(=O)(=O)c1ccc(-c2ccc(S(=O)(=O)N(CC)CC)cc2)cc1	39.7%
O=C(O)CCCn1cc(NC(=O)c2c(F)cccc2F)cn1	-50.2%

SMILES	inhibition
C=C1CCC[C@]2(C)C[C@H]3OC(=O)C(CN(C)CC(OC)OC)[C@H]3CC12 (some centres undefined)	-4.9%
COCCn1c(=S)[nH]c2cc(C(=O)N3CCN(Cc4ccc5c(c4)OCO5)CC3)ccc2c1=O	-2.2%
COc1ccccc1N1CCN(C(=O)C(C)N(c2ccc(C)cc2)S(C)(=O)=O)CC1 (centres undefined)	-7.9%
O=C(CC1C(=O)N(c2ccccc2)C(=O)N1C1CCCCC1)Nc1ccccc1 (centres undefined)	11.7%
COc1ccccc1OCc1ccc(C(=O)N2CCOCC2)o1	-11%
Cc1ccc2c(c1)Oc1ccc(NC(=O)CCl)cc1C(=O)N2	103% (active)
CC(c1ccon1)N(C)Cc1c(C(=O)N(C)Cc2ccccc2)nc2ccccn12 (centres undefined)	-38.7%
COC(=O)c1ccc(CSc2cc(C)c3ccccc3n2)o1	-55.1%
C/C(=N\NC(N)=O)c1ccccc1	-34.5%
Cc1cccc(-n2ncc3c2CCCC3NC(=O)c2ccc[n+]([O-])c2)c1C (centres undefined)	-3.9%
CCOC(=O)N1CCN(C(=O)CSCC(=O)Nc2nc(-c3ccccc3)cs2)CC1	-14%
Cc1ccc(C(=O)NS(=O)(=O)c2ccccc2)cc1	-46.6%
Nc1nc(-c2ccccc2)c(N=Nc2ccc(Cl)cc2)s1	14.5%
O=C(CN1CCCCC1)Nc1cccc(Oc2ccccc2)c1	-5.2%
Cc1onc(-c2ccccc2)c1C(=O)c1c[nH]c(C(=O)NCCCN2CCOCC2)c1	-7.9%
N#Cc1c(C(F)(F)F)cc(-c2ccc(Cl)cc2)[nH]c1=O	54.2% (active)
O=C(NCc1ccccc1)C1CCC(CNS(=O)(=O)c2cccs2)CC1 (centres undefined)	-1.7%
Cc1ccc(S(=O)(=O)NC(Cc2ccccc2)C(=O)NN)cc1 (centres undefined)	-27.9%
CCc1ccc(-n2c(SCC(=O)N3CCC(C(=O)O)CC3)nnc2-c2ccncc2)cc1	-31.9%
N=C1C(c2nc3ccccc3s2)=C(O)CN1NC(=O)c1ccc([N+](=O)[O-])cc1	102% (active)
CCC(C)(C(=O)NC1CCCCC1)N(C(=O)CC1NC(=O)NC1=O)c1c(C)n(C)n(-c2ccccc2)c1=O (centres undefined)	-11.2%
Cc1cc(C)cc(N(C(=O)c2csnn2)C(C(=O)NC(C)(C)C)c2cccs2)c1 (centres undefined)	10.5%
CC(C)n1cc(CN2CCC(n3nccc3NC(=O)CCCc3ccccc3)CC2)cn1	-24.8%
COc1cc(-c2noc(C)c2-c2ccc(N(C)C)nc2)cc(OC)c1OC	62% (active)
CN1CCN(C(=O)c2ccc(CSc3ccc(Cl)cc3)cc2)CC1	-13.5%

SMILES	inhibition
CC(/C=C\c1cccnc1)=C/C(=O)O	-5.6% and -22.2%
Cc1nnc(N/N=C/C(C)c2ccccc2)[nH]c1=O (centres undefined)	-10%
COc1ccc(N(CC(=O)NC2CCCCC2)C(=O)c2snc(C(N)=O)c2N)cc1	-27.6%
NC(=S)NN=C1c2cc(S(=O)(=O)N3CCOCC3)ccc2-c2ccc(S(=O)(=O)N3CCOCC3)cc21	-20.4%
C=CCNC(=S)Nc1ccc(OC(F)F)c(Cl)c1	-16.4%
CC1=NCCN1S(=O)(=O)c1cc([N+](=O)[O-])ccc1Cl	-40.2%
CC12CN3CCN(CC(C3)C1(O)CN1CCOCC1)C2 (centres undefined)	-10.8%
O=C(Nc1nncs1)C1COc2ccccc2O1 (centres undefined)	-18.9%
O=C(Nc1ccc(NC(=O)c2cccs2)cc1)c1cccs1	-30.2%
O=S(=O)(NCCN1CCOCC1)c1ccc(-c2ccc(S(=O)(=O)NCCN3CCOCC3)cc2)cc1	-11.2%
CCOc1ccc(CN(C)C(=O)CCl)cc1	10.8%
CCS(=O)(=O)CCSc1nc2ccccc2s1	-2.7%
O=C(N=C1SC2CS(=O)(=O)CC2N1c1ccc(OC(F)(F)F)cc1)C1CC1 (centres undefined)	-27.3%
Cc1cccc(N(CC(=O)NC2CCCCC2)C(=O)CCCC(=O)Nc2ccccn2)c1	-26.2%
Cc1cc(C(=O)CSc2nc(N)cc(=O)[nH]2)c(C)n1-c1ccc(OC(F)F)cc1	45.3% (active)
CSc1cccc(NC(=O)CCn2c(=O)c3cccn3c3cccnc32)c1	-16.4%
Cc1cc(C=C2C(=O)CCCC2=O)c(C)n1-c1ccccc1	-19.3%
CC(C)N1C(=O)/C(=C\c2nc3ccccc3c(=O)[nH]2)c2ccccc21	105% (active)
O=C(Nc1cccc(NC(=O)c2cncc(Br)c2)c1)c1cncc(Br)c1	-16.9%
O=C(Nc1ccc(F)cc1)c1nc[nH]c1C(=O)O	-6.5%
COc1ccc(C(=O)/C(C#N)=N/Nc2ccccc2[N+](=O)[O-])cc1	42.9%
CCOc1ccc(NC(=O)CN(C)c2nnnn2-c2ccccc2)cc1OCC	39%
CCN1C(=O)/C(=C\N(C(C)=O)c2ccccc2)OC1=S	55.5% (active)
CCC1=Nc2cc(C(=O)NCC3CCCO3)ccc2Sc2ccc(Br)cc21 (centres undefined)	51.7% (active)
Cc1ccc(NC(=O)Nc2cnc3ccccc3c2)cc1	-44.8%

SMILES	inhibition
C=C1C(=O)O[C@H]2[C@H]1[C@@H](O)CC(=C)[C@@H]1CC(=O)[C@@H](C)[C@H]21	9.7%
O=C(NCC1CC1)NC(=O)c1c(F)cccc1Cl	-15.8%
COc1cc(C(=O)Nc2ccc(Nc3ccccc3)cc2)cc(OC)c1OC	-1.1%
COc1ccc(-c2nnc(Nc3nc4c(OC)cccc4s3)o2)cc1	-20.8%
O=C(N/N=C/c1ccc([N+](=O)[O-])cc1)c1cc2ccccc2o1	2.4%
CC(C)C(Sc1nc(-c2ccccc2)cc(-c2ccccc2)c1C#N)C(=O)O (centres undefined)	52.9% (active)
CC1C(=NO)C(C)C(c2ccc(N(C)C)cc2)NC1c1ccc(N(C)C)cc1 (centres undefined)	4%
COc1ccc(N=CC2=C(O)c3ccccc3C2=O)cc1	52.5%
Cc1ccc(-c2nc(N)sc2-c2ccccc2)cc1C	-14%
Clc1cccc(Nc2ncnc3ccc(Br)cc23)c1	11.7%
Cc1ccc(/C=C/C(=O)Nc2nc3ccccc3[nH]2)cc1	-16.1%
CCN(CC)S(=O)(=O)c1cc([N+](=O)[O-])ccc1NNC(=O)Nc1ccc(Cl)c(Cl)c1	83.8% (active)
CCC(C)Sc1nc(O)c(Cc2ccccc2)c(=O)[nH]1 (centres undefined)	6.4%
Fc1c(F)c(F)c(N/N=C/c2c[nH]c3ccccc23)c(F)c1F	87.4% (active)
N#C/C(=C\c1ccncc1)c1nc2c(s1)CCCC2	-9.5%
COc1ccc(C(=O)O)cc1NC(=S)NC(=O)Cc1ccc(Cl)cc1	-11.2%
O=C(O)c1cccc(NC(=O)c2cc(NC(=O)c3ccccc3)cc(NC(=O)c3ccccc3)c2)c1	12.6%
COc1cc(OC)cc(-n2nnnc2SCC(=O)Nc2nc3c(s2)CCCC3)c1	-3.7%
O=C(COc1ccc(S(=O)(=O)N2CCOCC2)cc1Cl)NCc1ccccn1	-57.1%
CC(C)n1c(=O)n(CC(=O)NCC2CCCO2)c(=O)c2c3c(sc21)COC(C)(C)C3 (centres undefined)	-14%
Cc1ccc(OS(=O)(=O)c2c(C)nn(C)c2Cl)c(C)c1	-19.4%
NS(=O)(=O)c1ccc(CNC(=S)NCc2ccc(F)cc2)cc1	14.6%
CCOC(=O)CSc1nc2c(sc(=S)n2Cc2ccco2)c(=O)n1-c1ccc(F)cc1	14.1%
Cc1nn(-c2ccccc2Cl)c(Cl)c1/C=N/Nc1nc2ccccc2s1	87.9% (active)
